# High-throughput results deposited in PubChem BioAssay by National Center for Advancing Translational Sciences (NCATS).
# Most compounds without a hit are left out; they make up all but 10% or so of the library.
# GPT2 inhibitor: blocks human glutamate pyruvate transaminase 2. Potency, µM (top dose mostly 57.7 µM), for the others: at the top dose activity change, negative = inhibition, usual class: inhibitors. 0.25% of 100,000 active. Recombinant GPT2, coupled pyruvate oxidase/HRP Amplex Red fluorescence; note: nearly all actives have a fitted effect of over 60% in size
# Target sequence (Q8TD30 whole entry, looked up): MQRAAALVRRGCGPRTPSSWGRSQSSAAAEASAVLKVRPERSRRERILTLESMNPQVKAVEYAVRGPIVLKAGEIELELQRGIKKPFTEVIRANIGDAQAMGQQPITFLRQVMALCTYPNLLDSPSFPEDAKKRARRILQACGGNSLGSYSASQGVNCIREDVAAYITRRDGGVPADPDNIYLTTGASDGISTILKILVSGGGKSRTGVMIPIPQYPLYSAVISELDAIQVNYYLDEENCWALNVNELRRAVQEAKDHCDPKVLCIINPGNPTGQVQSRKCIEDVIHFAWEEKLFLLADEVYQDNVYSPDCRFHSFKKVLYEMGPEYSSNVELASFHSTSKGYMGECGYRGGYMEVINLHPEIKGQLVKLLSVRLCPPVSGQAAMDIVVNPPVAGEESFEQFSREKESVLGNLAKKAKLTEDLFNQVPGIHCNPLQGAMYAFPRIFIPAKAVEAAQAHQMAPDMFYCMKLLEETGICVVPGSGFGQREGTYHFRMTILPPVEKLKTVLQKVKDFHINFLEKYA
#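 Fluorescence read-out: pyruvate from GPT2 turnover coupled to pyruvate oxidase, HRP and Amplex Red (0.2mM ThPP, 0.2U/mL PO and HRP, 50uM Amplex final). Substrates 250uM a-KG, 2mM L-alanine; enzyme 10ng/uL; 30 min RT.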
# HEK293 tox: cytotoxic compounds in HEK 293 cells | HEK 293 viability, ATP luminescence (CellTiter-Glo), 48-72 h | Potency, µM (highest dose often 115 µM), for inactives: top-dose activity change, negative = cytotoxicity, actives largely listed as inhibitors | 6.6% of 94,000 active | AID 1345083; note: nearly all actives have a fitted effect of over 60% in size
#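 qHTS cytotoxicity; HEK 293, 250 cells/well; compound pinned; 48 or 72 hr, 37 degree Celsius, 5% CO2, 95% humidity; CellTiter-Glo, 10 min RT; luminescence (ATP).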
# NIH3T3 tox: NIH 3T3 cell cytotoxicity. 4.3% of 94,000 active. NIH 3T3 viability, CellTiter-Glo ATP luminescence, 48-72 h. Potency, µM (highest dose often 96.7 µM), for the others: at the top dose activity change, negative = cytotoxicity, hits mostly inhibitors; note: nearly all actives have a fitted effect of over 55% in size
#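 Cells were seeded at 400 per well, treated with pin-transferred compound, and kept 48 or 72 hr at 37 °C before CellTiter-Glo addition and luminescence imaging of cellular ATP.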
# FLuc inh: Photinus pyralis luciferase inhibition. P08659. 2.5% of 76,000 active. purified P. pyralis luciferase, luminescence, biochemical. Potency, µM (highest dose often 115 µM), most hits filed as inhibitors; note: nearly all actives have a fitted effect of over 65% in size
#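 Purified 10nM P. pyralis luciferase with 10uM D-luciferin and 10uM ATP in 50mM Tris acetate pH 7.5, 10mM Mg acetate, 0.01% Tween-20, 0.05% BSA. qHTS titration; luminescence read by CCD imager.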
# NPR1 antag: human Npr1 receptor antagonism | HEK293 hNpr1 GloSensor cGMP, ANP-stimulated luminescence | 1.6% of 76,000 active | Potency, µM (doses to about 46.3 µM), for inactives: top-dose activity change, negative = inhibition, most hits filed as inhibitors; calls by dose curve; note: nearly all actives have a fitted effect of over 60% in size
#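 Compound pre-incubated 30 min at room temperature on GloSensor-loaded HEK293 cells stably carrying hNpr1 and the pGS-40F cGMP biosensor. Stimulation uses hNppA at 0.1 nM final; luminescence is taken at baseline and 20 min post-agonist.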
# The depositor's hits bear a star; i = inactive; ? = inconclusive; . = not tested or not shown; [ ] = another dose, or the depositor's remark. Unless noted, calls come from the whole dose curve; as a rule, active = well fitted curve in the direction sought with a large enough effect; inconclusive = small, poorly fitted or top-dose-only effect, or another doubt; inactive = no such curve, though single readings can be large; an effect the other way counts as inactive or inconclusive. % is set by controls: 0 for no effect and ±100 for the full control effect; potency is the fitted concentration of half-maximal effect.
SMILES,GPT2 inhibitor,HEK293 tox,NIH3T3 tox,FLuc inh,NPR1 antag
Cc1nn(-c2ccccc2)c2c1C(C1CC1)N(C1CCN(C(=O)Cc3ccc(F)cc3)C1)C2=O (stereo not given),.,35µM*,?,.,.
COc1ccccc1CC(=O)N1CCCc2ncc(C(=O)Nc3cccnc3)cc21,-7%[88.5 µM],?,-20%[138 µM],i,0%[70.6 µM]
O=C(Nc1ccc(F)c(Cl)c1)c1cnc(-c2ccccc2)nc1-c1ccncc1,i,35µM*,25µM*,i,?
O=c1c2c(n(Cc3cccnc3)n1CCc1ccccc1)CN(CC1CC1)CC2,-13%[88.5 µM],i,40µM*,i,3%[70.6 µM]
COc1ccc(-c2cn(C)c(=O)n3cc(COc4ccc(Cl)cc4)nc23)c(C)c1,2%[88.5 µM],?,10µM*,i,-1%[70.6 µM]
Cc1cc(C)cc(-c2ccc(CN3CCCC3C(=O)N3CCC(Cc4ccccc4)CC3)cc2)c1 (stereo not given),1%,20µM*,11µM*,.,.
O=S(=O)(c1ccccc1F)N1CCC(CCc2nc(C3CCOCC3)no2)CC1,-1%,45µM*,?,.,.
O=C(c1ccc(F)cc1)N1CCCC(c2nn(-c3ccc(Cl)cc3)c(=O)[nH]2)C1 (stereo not given),-4%,?,?,i,-5%
CC(C)Cc1nc2nccc(-c3ccco3)n2n1,i,7%,-2%,i,2%
O=C(Nc1ccc(Cl)nc1)c1cc2cccnn2n1,i,-25%[172 µM],-25%[138 µM],?,17%[70.6 µM]
CCOc1ccc(-c2cc3c(=O)n(CCNC(=O)c4ccc(C)c(C)c4)ccn3n2)cc1,i,3%,-10%,i,8%
c1ccc2oc([C@H]3CCN(C4CCOCC4)C3)nc2c1,i,-13%[230 µM],i,79µM*,-3%[70.6 µM]
OC(c1nc(Nc2cccc(F)c2)n[nH]1)C1CC1 (stereo not given),i,0%[230 µM],112µM*,?,3%[70.6 µM]
Cc1cccc(CC(=O)N2[C@@H]3CC[C@H]2CC(NC(=O)c2ccc(F)cc2)C3)c1 (stereo not given in full),1%,-3%,-8%,i,1%
CN(Cc1ccccc1)C(=O)[C@@H]1C[C@@H](c2ccc(F)cc2)N([S+](=O)([O-])c2ccccc2)C1,1%,?,?,i,3%
COc1ccc(C)cc1-c1cn(C)c(=O)n2cc(COc3ccc(Cl)cc3)nc12,-2%[88.5 µM],?,?,i,-18%[70.6 µM]
COc1ccc(CN2CCc3nc(N(C)C)[nH]c(=O)c3CC2)cc1OC,-10%,10%,5%,i,1%
COc1ccc(CCC(=O)N2CCC(Cc3nncn3Cc3ccccc3)C2)cc1 (stereo not given),i,-3%,-19%,i,-4%
COC(=O)CNC(=O)c1ccc2nnc(-c3cccc(OC(F)(F)F)c3)n2c1,-11%,4%,-21%,.,.
Cn1ccc(NC(=O)c2ccc3c(c2)C2(CCN(CC4CC4)C2)CN3Cc2ccccc2)n1 (stereo not given),5%,32µM*,?,i,-9%
COc1ccc(-c2noc([C@@H]3C[C@H](NS(=O)(=O)c4ccc(F)cc4)CN3C)n2)cc1,0%[88.5 µM],?,?,18µM*,-23%[70.6 µM]
COCc1cc(C[C@@H]2CC[C@H](O)[C@@H](CNC3CCN(C)CC3)O2)no1,-16%[88.5 µM],-11%[172 µM],-9%[138 µM],i,-2%[70.6 µM]
O=C1CCCCN1CCNc1ccc(-c2nc(-c3ccccc3F)no2)cn1,i,?,?,14µM*,-29%
COC(=O)c1ccc2nc(C[C@@H]3C[C@@H](C(C)C)[C@H](CNC(=O)c4cccnc4)C=C3C)[nH]c2c1,3%,?,?,i,-5%
Cc1ccc(C(=O)N2CCC(n3cc(-c4nc(-c5ccccc5)no4)nn3)CC2)s1,i,45µM*,?,i,?
SMILES,GPT2 inhibitor,HEK293 tox,NIH3T3 tox,FLuc inh,NPR1 antag
CCN(CC)C(=O)C(C)[C@@H]1CC[C@@]2(C)CC[C@H](NC(=O)c3cnccn3)[C@@H](C)[C@@H]2[C@H]1O (stereo not given in full),?,?,?,i,-2%[70.6 µM]
COc1cccc(-c2ccc(CN3CCCC(NC(=O)c4ccccc4F)C3)cc2)c1 (stereo not given),i,40µM*,?,.,.
Cn1nccc1C(=O)NCC1Cn2cccc2CN1Cc1ccccc1 (stereo not given),i,79µM*,?,i,-5%
CC(=O)N1CC2(CCN(C(=O)c3ccc(Cl)cc3)CC2)Cc2ccccc21,-5%,?,10µM*,.,.
CCCNC(=O)NC[C@@H]1C=C(C)[C@H](Cc2nc3ccccc3[nH]2)C[C@H]1C(C)C,2%[88.5 µM],100µM*,35µM*,i,?
O=C1CCN(C(=O)C2CCN(C(=O)c3cnccn3)CC2)CCCCCCN1,i,i,-18%,i,-1%
CC(=O)Nc1cccc(C(=O)NCCc2nc3c(C)c(C)ccc3[nH]2)c1,-6%,-11%,-8%,i,3%
CCn1cc(S(=O)(=O)N2CCC(F)(c3nc(-c4ccncc4)no3)CC2)cn1,-4%,45µM*,?,.,.
COc1cccc(CNC(=O)Cn2c(-c3ccccc3)nc(C)cc2=O)c1,-1%,?,-16%,i,-1%
Cc1ccc(C(=O)N2CCC(Cc3nc(-c4cnccn4)no3)CC2)cc1,i,?,?,i,-14%
CO[C@H]1C(=O)N(C(C)C)[C@H]1C1CCN(C(=O)Cn2ccc(C)n2)CC1,3%,0%,-1%,25µM*,0%
CNC(=O)c1ccc2c(c1)OCCN(c1cccc(OC(F)(F)F)c1)C2,?,?,?,i,-10%[70.6 µM]
O=C(NCCc1ccccc1)c1cn2cc(-c3cccc(C(F)(F)F)c3)sc2n1,i,?,-12%,.,.
O=C(NC1CCCCC1)c1ccc2nc(-c3ccnc(Cl)c3)oc2c1,-29%,-18%,-10%,.,.
Cn1cc(CN[C@H]2[C@H](O)[C@H](O)C[C@@H]2c2cccnc2)c2ccccc21,?,100µM*,?,i,1%[70.6 µM]
Cc1ccc(C(=O)NCCn2ccn3nc(-c4ccc(C)cc4C)cc3c2=O)cc1,i,i,-7%,?,4%
COc1ccccc1-c1cccc(CN2CCCC(C(=O)NCCCc3ccccc3)C2)c1 (stereo not given),1%,?,35µM*,.,.
c1ccc(C2CCN(c3ccc4nnc(-c5ccccn5)n4n3)CC2)cc1,-11%[88.5 µM],63µM*,32µM*,i,-4%[70.6 µM]
O=C(C1CCCC1)N1CC2(CCN(Cc3ccccn3)CC2)Cc2ccccc21,i,100µM*,?,.,.
